The source made the active and inactive calls.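 Rule for the calls, unless noted: active = z-score of at least 1.8 in each of two replicates, scored against plate mean and spread of sample wells; inactive = the rest.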
Assays:
[1] = MELAS cybrid and Rieske KO viability enhancers – cell-based, MELAS cybrids, Rieske KO mouse fibroblasts, CellTiter-Glo, primary screen (AID 1508586;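 active = mean z-score across replicates of 1.96 or higher in either the MELAS or the Rieske mutant cell line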;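 note: test concentration not given here; z relative to plate mean and SD of compound and empty wells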); details: low glucose
[2] = galactose survival enhancers in mitochondrial complex I cybrids – cell-based, galactose medium, ATP luminescence, primary screen (AID 1645843); details: complex I mutant cybrid cells, 72 h, stronger effect = higher value;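 note: positive z means more ATP and so rescue of galactose-driven cybrid death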
[3] = MELAS cybrid survival, CellTiter-Glo 48 h, stronger effect = higher value
[4] = Rieske KO mouse fibroblast survival, CellTiter-Glo 72 h

Structure (SMILES)	z-score [1, 3]	z-score [1, 4]	z-score [2]
Cc1ccc(S(=O)(=O)N2CCN3C(=O)[C@H](Cc4ccc(Cl)cc4)NC(=O)[C@H]3C2)cc1	1.43 (inactive)	-0.392	-0.845 (inactive)
Cc1nc(CN(C)C2CCc3c(c(C(=O)N(C)C)nn3CC3CCCCC3)C2)cs1 (stereo not drawn)	-0.264 (inactive)	-0.141	0.725 (inactive)
COc1cc(CN2CCc3c(cc(-c4cccc(F)c4)c(=O)n3CCn3ccc(C)n3)C2)ccc1O	0.37 (inactive)	0.944	-0.15 (inactive)
COC(=O)c1c(NC(=O)C2CCCO2)c2cc(NCc3ccccn3)cnc2n1CCc1ccccc1 (stereo not drawn)	-0.44 (inactive)	-0.0393	-0.87 (inactive)
CCc1nc(Cn2c3c(cc(-c4ccccc4C)c2=O)CN(Cc2ccc(O)c(Cl)c2)CC3)no1	-0.286 (inactive)	-0.271	0.44 (inactive)
COc1cccc(C(=O)N2CCN3C(=O)[C@H](C(C)C)NC(=O)[C@H]3C2)c1	-0.0303 (inactive)	-0.513	0.605 (inactive)
O=C(NCCN1CCOCC1)c1cc(-c2ccccc2)cc(S(=O)(=O)N2CCSCC2)c1	-0.0926 (inactive)	-0.421	1.53 (inactive)
Cc1ccnn1CCC(=O)N1CCc2c(cc(Cc3ccccc3F)c(=O)n2Cc2cccnc2)C1	-0.36 (inactive)	-0.461	0.325 (inactive)
Cc1c(CN2CCc3c(c(C(=O)NC4CCCC4)nn3CC(C)C)C2)c(=O)n(-c2ccccc2)n1C	-0.389 (inactive)	-0.276	0.17 (inactive)
CN(Cc1nc(-c2ccccc2)cs1)C1CCc2c(c(C(=O)N3CCSCC3)nn2C)C1 (stereo not drawn)	0.0592 (inactive)	0.0851	0.7 (inactive)
CCN1C(=O)N(CCc2ccccc2)C2(CCN(Cc3cnn(-c4ccccc4OC)c3)CC2)C1=O	0.108 (inactive)	0.254	-0.37 (inactive)
Cc1ccc(-c2cc(C(=O)NCc3c(C)nn(C)c3C)cc(S(=O)(=O)N3CCOCC3)c2)s1	-0.303 (inactive)	-0.219	0.42 (inactive)
CCN1C(=O)N(C)C(=O)C12CCN(Cc1ccc(Oc3ncccn3)cc1)CC2	0.0802 (inactive)	-0.536	1.74 (inactive)
Cn1c2c(cc(-c3ccc(OC(F)(F)F)cc3)c1=O)CN(C(=O)C1CC(=O)c3ccccc31)CC2 (stereo not drawn)	0.0877 (inactive)	0.643	0.305 (inactive)
CN1CCN(S(=O)(=O)c2cc(C(=O)NCCc3ccccn3)cc(-c3ccccc3)c2)CC1	-0.308 (inactive)	-0.279	-0.695 (inactive)
CC(C)CN1C[C@@H](CN2CCOCC2)C[C@@H](C(=O)N2CCCC2)C1	-0.0982 (inactive)	-0.607	-0.485 (inactive)
COc1ccc(CN2C(=O)N(C)C3(CCN(Cc4cccn4-c4ccccn4)CC3)C2=O)cc1	-0.452 (inactive)	-0.368	0.16 (inactive)
O=C1CCCc2occ(C(=O)N3CC(=O)N(Cc4ccccc4)CC(OCc4ccccn4)C3)c21 (stereo not drawn)	-0.412 (inactive)	-0.733	2.83 (inactive)
CC(C)CNC(=O)[C@@H]1C[C@H](CN2CCOCC2)CN(Cc2ccc(O)cc2)C1	-0.104 (inactive)	-0.186	-0.31 (inactive)
COc1cc(CN2CC(=O)N(CC3CCOCC3)CC(OCc3ccccn3)C2)cc2c1OCO2 (stereo not drawn)	-0.369	4.95	-1.33 (inactive)
O=C(Cn1cnnn1)N1CC(=O)N(C2CCCCC2)CC(OCc2ccccc2)C1 (stereo not drawn)	-0.326 (inactive)	0.527	0.21 (inactive)
COc1ccc(C(=O)N2CCN3C(=O)[C@H](COCc4ccccc4)NC(=O)[C@H]3C2)cc1	1.06 (inactive)	-0.655	-0.43 (inactive)
Cc1ccc2c(-c3cc4c(n(CC5CC5)c3=O)CCN(C(=O)c3ccc5c(c3)OCO5)C4)cccc2n1	2.47 (active)	3.71	-0.54 (inactive)
CN1CCN(S(=O)(=O)c2cc(C(=O)NCC3CCCO3)cc(-c3ccccc3)c2)CC1 (stereo not drawn)	0.139 (inactive)	0.37	-0.515 (inactive)
COc1ccc(-c2cc3c(n(C)c2=O)CCN(C2CCSC2)C3)c2ccc(C)nc12 (stereo not drawn)	-0.852 (inactive)	-0.332	1.09 (inactive)
COc1ccccc1C(=O)N1CCN2C(=O)[C@@H]3CSCN3C(=O)[C@H]2C1	-0.216 (inactive)	0.475	-0.395 (inactive)

Structure (SMILES)	z-score [1, 3]	z-score [1, 4]	z-score [2]
CC(C)[C@@H]1NC(=O)[C@@H]2C[C@H](NC(=O)OCc3ccccc3)CN2C1=O	-0.138 (inactive)	-0.152	-1.16 (inactive)
COC(=O)c1c(NC(=O)c2ccoc2)c2cc(NC3CCSCC3)cnc2n1CC(C)C	-0.463 (inactive)	-0.31	0.98 (inactive)
CNS(=O)(=O)c1cc(NCc2cnc(C)[nH]2)cc(C(=O)Nc2ccc3c(c2)CCC3)c1	-0.00503 (inactive)	-0.751	0.02 (inactive)
O=C(NCC1CCCO1)[C@@H]1C[C@H](CN2CCOCC2)CN(Cc2ccc3ccccc3c2)C1 (stereo partly drawn)	-0.349 (inactive)	-0.753	0.17 (inactive)
CCOC(=O)c1nn(CCc2ccccc2)c2c1CN(C(=O)CCc1nc3ccccc3s1)CC2	-0.261 (inactive)	0.0715	0.345 (inactive)
C=CCn1nc(C(=O)N2CCSCC2)c2c1CCC(NCCCSC)C2 (stereo not drawn)	-0.0452 (inactive)	-0.019	0.93 (inactive)
O=C(CC1=CCCCC1)N1CCc2c(cc(-c3cccc(F)c3)c(=O)n2CCN2CCCCC2)C1	-0.288 (inactive)	-0.152	0.55 (inactive)
COC(=O)CN1C(=O)N(CCc2ccccc2)C2(CCN(Cc3ccc4c(c3)OCCO4)CC2)C1=O	-0.212 (inactive)	-0.109	1.24 (inactive)
CCCCNC(=O)[C@@H]1C[C@H](CN2CCOCC2)CN(Cc2ccccc2)C1	-0.071 (inactive)	-0.282	-0.205 (inactive)
CC(C)Cn1nc(C(=O)NCc2cccnc2)c2c1CCN(C(=O)c1scc3c1OCCO3)C2	-0.675	5.2	-1.46 (inactive)
CC(C)CCNc1cc(C(=O)NCCCn2ccnc2)cc(S(=O)(=O)N2CCCC2)c1	0.646 (inactive)	-0.386	-0.97 (inactive)
CC(C)NS(=O)(=O)c1cc(NCc2cnn(C)c2)cc(C(=O)NCc2cn3ccccc3n2)c1	-0.615 (inactive)	-0.511	1.27 (inactive)
CN(Cc1ccco1)C(=O)c1nn(C)c2c1CC(N1CCOc3ccc(Cl)cc3C1)CC2 (stereo not drawn)	-0.11 (inactive)	0.109	-0.61 (inactive)
O=C([C@@H]1C[C@H](CN2CCOCC2)CN(Cc2ccccc2)C1)N1CCCC1	0.0951 (inactive)	-0.211	-0.6 (inactive)
CC(C)CCN1C(=O)N(CCN(C)C)C(=O)C12CCN(Cc1cn(C)c3ccccc13)CC2	-0.333 (inactive)	-0.689	0.81 (inactive)
CCn1nc(C(=O)N(C)Cc2ccco2)c2c1CCC(N(C)Cc1ccon1)C2 (stereo not drawn)	-0.655 (inactive)	-0.252	-1.03 (inactive)
COC(=O)c1c(NC(=O)c2ccco2)c2cc(NC3CCOCC3)cnc2n1C	-0.622 (inactive)	-0.251	0.7 (inactive)
C[C@H]1NC(=O)[C@H]2CN(C(=O)Oc3ccc(Cl)cc3)CCN2C1=O	-0.514 (inactive)	0.985	0.585 (inactive)
COc1ccc(CN2C[C@@H](COc3cccc(C(F)(F)F)c3)C[C@@H](C(=O)NCC(C)C)C2)cc1OC	-0.34 (inactive)	0.0165	-1.45 (inactive)
CCn1c(C(=O)OC)c(NC(C)=O)c2cc(NCc3ccc(OC)cc3)cnc21	-0.521 (inactive)	-0.331	-0.96 (inactive)
O=C1N[C@H](Cc2ccc(O)cc2)C(=O)N2CCN(C(=O)c3cccc4ccccc34)C[C@H]12	0.285 (inactive)	-0.378	-0.195 (inactive)
COCc1ccc(C(=O)N2CCc3c(cc(-c4ccncc4)c(=O)n3CCN3CCCCC3)C2)o1	-0.345 (inactive)	0.626	0.77 (inactive)
CN(C)c1cccc(NC(=O)c2cc(NCc3cnn(C)c3)cc(S(=O)(=O)N3CCCC3)c2)c1	-0.28 (inactive)	-0.862	0.265 (inactive)
O=C1[C@@H]2C[C@@H](O)CN2C(=O)[C@H]2CN(Cc3ccc(CN4CCCCC4)s3)CCN12	-0.179 (inactive)	-0.745	0.32 (inactive)
COc1ccccc1C(=O)N1CCN2C(=O)[C@H](CCCCN)NC(=O)[C@H]2C1	0.643 (inactive)	-0.574	-0.735 (inactive)

Reference: PubChem BioAssay
